# This is a sample that favours compounds with a hit; in the whole collection about 3% have one here.
# GALK inhibitor: inhibitors of human galactokinase. P51570. Purified GALK, Kinase-Glo residual ATP luminescence. Potency, µM (titrated, usually from 57.5 µM), without a hit: top-dose activity change, negative = inhibition, usual class: inhibitors. 0.007% of 270,000 active. AID 1868; also: % is scaled to controls: 0 for no effect and ±100 for the full control effect
# Target sequence (P51570 whole entry, looked up): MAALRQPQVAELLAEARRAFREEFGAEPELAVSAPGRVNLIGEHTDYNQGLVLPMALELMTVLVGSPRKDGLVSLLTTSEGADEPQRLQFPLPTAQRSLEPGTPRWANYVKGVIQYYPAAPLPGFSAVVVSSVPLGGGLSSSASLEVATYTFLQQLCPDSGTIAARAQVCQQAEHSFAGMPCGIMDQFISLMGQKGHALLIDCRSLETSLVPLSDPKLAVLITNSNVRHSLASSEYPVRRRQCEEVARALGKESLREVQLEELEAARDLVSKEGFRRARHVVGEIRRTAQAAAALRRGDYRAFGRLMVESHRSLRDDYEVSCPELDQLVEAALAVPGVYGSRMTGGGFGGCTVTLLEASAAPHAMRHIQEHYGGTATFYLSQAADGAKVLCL
#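 ATP-depletion format; final 35 uM ATP, 100 uM D-galactose, 5 nM enzyme; pH 8.0 HEPES/Mg2+ buffer; 60 min RT; luminescence read 10 min after detection reagent.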
# TrxR1 substrate: rat thioredoxin reductase 1 substrate activity; O89049; purified TrxR1 substrate turnover, NADPH consumption readout; Potency, µM (top dose mostly 114 µM), for inactives: at the highest dose activity change, negative = substrate turnover; 0.01% of 390,000 active; also: % is scaled to controls: 0 for no effect and ±100 for the full control effect; nearly all actives have a fitted effect of over 50% in size
#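 Rat TrxR1, dispensed at 90 nM, was prereduced with 400 uM NADPH (final) for 5 min at ~22 deg C, then incubated with compound 15 min before 400 uM selenite. A first-read NADPH fluorescence drop versus no-compound background flagged substrates.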
# Nrf2 ARE act: Nrf2 pathway activation; AREc32 ARE-luciferase reporter (MCF7-derived line), luminescence, 24 h; 0.31% of 410,000 active; AID 624171; Potency, µM (series often up to 46.1 µM), inactives show at the highest dose activation, most hits filed as activators; also: % of control where 0% means no effect; nearly all actives have a fitted effect of over 65% in size
#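 Reporter line AREc32 (ARE-Fluc), seeded overnight in OPTI-MEM with 5% FBS; compound pin-transferred, 24 hr at 37 deg C, 5% CO2; luminescent read-out.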
# TrxR1 inh: rat TrxR1 inhibition; O89049; recombinant rTrxR1, NADPH fluorescence consumption, selenite substrate; Potency, µM (highest dose often 114 µM), for inactives: at the highest dose activity change, negative = inhibition, actives largely listed as inhibitors; 1% of 390,000 active; AID 588453; also: % is scaled to controls: 0 for no effect and ±100 for the full control effect; nearly all actives have a fitted effect of over 65% in size
#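 Rat TrxR1 (90 nM in the dispensed reagent) was pre-reduced with 400 uM NADPH for 5 min at room temperature, then incubated with compound for 15 min. After 400 uM selenite was added, NADPH fluorescence (Ex 340/Em 450 nm) was followed for 8 min.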
# A549 viability: kills or reduces viability of A549 cells in Nrf2 counter-screen; A549 ARE-Fluc cells, CellTiter-Fluor viability, 18-24 h; Potency, µM (top dose mostly 46 µM), for inactives: top-dose activity change, negative = cytotoxicity, usual class: inhibitors; 0.16% of 390,000 active; AID 504648; also: % is scaled to controls: 0 for no effect and ±100 for the full control effect
#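 Cytotoxicity counterscreen: CellTiter-Fluor fluorescence was measured in A549 ARE_Fluc cells after 18-24 h of compound exposure in a concentration series. The subsequent BugLite luminescent read reports ARE-luciferase activity.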
# Nrf2 inh: blocks Nrf2 signaling; 2.1% of 360,000 active; Potency, µM (titrated, usually from 46 µM), for the others: top-dose activity change, negative = inhibition, most hits filed as inhibitors; A549 ARE-Fluc reporter, luciferase luminescence, 18-24 h; also: % is scaled to controls: 0 for no effect and ±100 for the full control effect; nearly all actives have a fitted effect of over 60% in size
#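 Two sequential reads on A549 ARE_Fluc cells exposed to compound for 18-24 h: a CellTiter-Fluor fluorescence read for viability, then a luciferase luminescence read for Nrf2/ARE activity.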
# Active calls of the source: *; ? = inconclusive; . = no result given; ! = a repeat was not active; [ ] = dose if it differs, or a comment. Calls follow the shape of the dose curve; as a rule, active = well fitted curve in the direction sought with a large enough effect; inconclusive = small, poorly fitted or top-dose-only effect, or another doubt; inactive = no such curve, though single readings can be large; an effect the other way counts as inactive or inconclusive. Potency is read from the fitted curve at half-maximal effect.
SMILES,GALK inhibitor,TrxR1 substrate,Nrf2 ARE act,TrxR1 inh,A549 viability,Nrf2 inh
c1ccc(-c2nc(-c3ccco3)cs2)nc1,0%,16%,13µM*,18µM*,1%,?
O=C(Nc1cccc(S(=O)(=O)NC2=NCCC2)c1)c1ccc(C(F)(F)F)cc1,.,-5%,3%,8%[57.1 µM],-2%,18µM*
CC(C)CN(CC(C)C)C(=S)Nc1ccc(Cl)cc1,10%,-2%[57.1 µM],6%,7%[57.1 µM],-22%,26µM*
CCCCc1ccc(Nc2cc(C)nc(-n3nc(C)cc3C)n2)cc1,.,3%[57.1 µM],-2%,20%[57.1 µM],-11%,.
CC(=O)N1CC(C)Sc2ccc(S(=O)(=O)NCCc3ccc(C)cc3)cc21 (centres undefined),-2%,-5%,0%,9%,-11%,7.3µM*
Cc1cc(Nc2cccc(Cl)c2)c2ccccc2n1,-3%,-3%,0%,24%,?,21µM*
CCN(CC)CCCNC(=O)c1cn(CC)c2cc(N3CCN(C(=O)c4ccco4)CC3)c(F)cc2c1=O,-4%,76%,-1%,71µM*,4%,18%
CCOC(=O)c1ccc(NC(=O)CSc2nc3cccnc3n2C)cc1,-4%,-8%,0%,-5%,-8%,21µM*
c1ccc(-c2nnc3ccc(N4CCCC4)nn23)cc1,-2%,-1%,1%,19%,5%,?
CC[N+]1=C(C)C(C)(C)c2cc(C)ccc21,5%,2%,-1%,17%,-18%,10µM*
Cc1ccc2c(c1)c(=O)c(C(=O)c1ccc3c(c1)OCO3)cn2Cc1ccc(Cl)cc1,.,-6%,3%,-2%,-14%,23µM*
COc1ccc(C(=O)/C=C/C(=O)N(CC(=O)NC2CCCCC2)Cc2ccccc2OC)c(O)c1,-2%,8%[57.1 µM],19%,?,?,?
COc1cc(NC(=O)c2cccc(Br)c2)nc(OC)n1,1%,5%[57.1 µM],14µM*,12%[57.1 µM],1%,6%
O=C(Nc1nc(-c2ccncc2)cs1)C1c2ccccc2Oc2ccccc21,1%,-10%,4%,-1%,?,15µM*
Cc1ccc(CNc2nc3ccc(Cl)cc3n3cnnc23)cc1,.,43%,1%,11%,-4%,-10%
CCOC(=O)COc1ccc(Br)cc1/C=C\c1[nH]c(=O)[nH]c(=O)c1[N+](=O)[O-],-7%,-9%,24%,45µM*,-8%,-3%
Oc1ccc(N=Nc2ccccc2)o1,.,-11%,22%,32µM*,-12%,?
Cc1cc(=O)oc2cc(NC(=O)c3ccccc3Cl)ccc12,4%,251%,5µM*,54%,-2%,23%
O=C(CC1N=C2c3ccccc3N=C(SCC(=O)Nc3ccccc3F)N2C1=O)NCc1cccs1 (centres undefined),.,0%,4%,15%,-7%,-4%
CCCN(CCC)c1ccc(/C=C/c2ccnc3ccccc23)cc1,.,-6%,.,26%,.,.
COC(=O)c1cc(NC(=O)CN(c2ccccc2)S(=O)(=O)N(C)C)ccc1Cl,.,-2%,4%,23%,-1%,0%
COc1cccc(OC)c1C(=O)Nc1cccc(-c2ccc3nncn3n2)c1,0%,3%,2%,8%,-4%,8%
CC[n+]1ccccc1/C=C/c1ccc(N(C)C)cc1,-2%,?,2%,-29%,10µM*,5.8µM*
COc1ccc(-c2onc(C)c2C)cc1S(=O)(=O)NC1CCC(C)CC1 (centres undefined),.,0%[57.1 µM],1%,6%[57.1 µM],-24%,21µM*
Cc1cc(C)cc(NC(=O)COC(=O)[C@@H](NC(=O)c2ccco2)C(C)C)c1,4%,-16%[57.1 µM],0%,19%[57.1 µM],4%,?
SMILES,GALK inhibitor,TrxR1 substrate,Nrf2 ARE act,TrxR1 inh,A549 viability,Nrf2 inh
Cc1cccc(CNC(=O)C2CCCN(S(=O)(=O)c3cn(C)cn3)C2)c1 (centres undefined),.,2%[57.1 µM],-1%,6%[57.1 µM],4%,.
NC(=NCCCCCCN=C(N)/N=C(\N)Nc1ccc(Cl)cc1)/N=C(\N)Nc1ccc(Cl)cc1,.,2%,0%,1%,?,23µM*!
CCOc1ccc(N2C(=O)CC(N3CCN(c4ccc(Cl)cc4)CC3)C2=O)cc1 (centres undefined),4%,14%[2.29 µM],0%,40µM*,3%,-11%
CC(C)C(OC(=O)CNC(=O)c1ccccc1)C(=O)Nc1cc(C(F)(F)F)ccc1Cl (centres undefined),.,.,.,.,6%,-1%
Cc1ccccc1CNc1ncnc2c1ncn2C1OC(CO)C(O)C1O (centres undefined),.,6%[57.1 µM],.,8%[57.1 µM],.,.
CCc1ccc(NC(=O)CN2C(=O)CSc3ccc(S(=O)(=O)N(C)C)cc32)cc1,.,1%[57.1 µM],0%,18%[57.1 µM],3%,0%
O=C(c1ccco1)N1CCN(S(=O)(=O)c2ccc(Br)s2)CC1,0%,10%,-1%,10µM*,6%,-13%
Cc1ccc(/C=C2\CCC3=C2OC(N)=C(C#N)C3c2ccc(C)cc2)cc1 (centres undefined),3%,-9%,13%,50µM*,2%,-3%
Nc1c(N(CCC2=CCCCC2)C(=O)COc2ccc(F)cc2Cl)c(=O)[nH]c(=O)n1Cc1ccccc1,.,-2%,0%,-5%,?,23µM*
CC(=O)N1CCC(N(Cc2ccco2)C(=O)Nc2ccc(Br)cc2F)CC1,.,2%,3%,10%,-3%,25%
Cc1cc(C)c(C(=O)N2CCCC(CNS(=O)(=O)c3cccs3)C2)o1 (centres undefined),0%,7%,-1%,5%,2%,17%
CN1CCCC1CCNc1ncnc2ccc(-c3ccc4c(c3)OCO4)cc12 (centres undefined),.,.,.,.,0%,0%
COc1ccc(NS(=O)(=O)c2cccc(NC(=O)CCC(=O)c3ccc(Cl)cc3)c2)cc1,-1%,-8%,9%,-5%,-28%,21µM*
Cc1ccc(Nc2c(-c3cccnc3)nc3ccc(Cl)cn23)cc1,.,5%,0%,11%,-10%,?
O=C(Nc1ccc2nc([C@H]3C[C@H](O)[C@@H](CO)O3)[nH]c2c1)NC(c1ccccc1)c1ccccc1,.,.,0%,.,.,.
Cn1nnnc1Sc1ncnc2scc(-c3ccc(C(=O)OC(C)(C)C)cc3)c12,.,.,.,.,-2%,10%

# Compound activity from PubChem BioAssay.
